Laboratory results reported in PubChem BioAssay.
Active and inactive are the calls of the source.

How the values were obtained:
[1] = test system: Plasmodium falciparum Sir2 (PF13_0152, Sir2A); test: pfSir2 binders on small-molecule microarrays, primary screen, biochemical, small-molecule microarray, 635 nm fluorescence (AID 1098); conditions: small-molecule microarray binding, fluorescence 635 nm; higher = more signal;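 also: score merges spot fluorescence intensity with its signal-to-noise ratio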
[2] = small-molecule microarray binders of probe aDKK1, primary screen, biochemical, biotinylated probe, 635/667 nm fluorescence (AID 1099); conditions: higher = more signal;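 also: score merges 667nm spot fluorescence with signal to noise across triplicate slides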
[3] = small-molecule microarray binders of probe aCHRDL2, primary screen, biochemical, biotinylated probe, 635/667 nm fluorescence (AID 1100); conditions: higher = more signal
[4] = splicing luciferase reporter signal modulators, primary screen, spliceosome inhibition project, cell-based, HEK293, splice +/- reporter (AID 1101); conditions: luminescence, 24 h, higher = more signal, called active from +8 up or from −8 down;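 also: HEK293 cells carrying a splicing-competent luciferase reporter gene; test concentration not given here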
[5] = target: Fibroblast growth factor 10 (Homo sapiens) (UniProt O15520); test: FGF10 binders on small-molecule microarrays, primary screen, biochemical, small-molecule microarray, 635 nm fluorescence (AID 1102); conditions: FGF10 binding, fluorescence 635 nm, higher = more signal
[6] = test system: glycogen synthase kinase-3 (GSK3A per assay name; protocol says GSK3B); test: GSK3 binders on small-molecule microarrays, primary screen, biochemical, small-molecule microarray, 635 nm fluorescence, GSK3A (AID 1103); conditions: small-molecule microarray binding, fluorescence 635 nm; higher = more signal; also: the record names both GSK3A and GSK3B
[7] = target: Epidermal growth factor receptor (Homo sapiens) (UniProt P00533); test: EGFR binders on small-molecule microarrays, primary screen, biochemical, small-molecule microarray, 635 nm fluorescence (AID 1104); conditions: EGFR binding, higher = more signal;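 also: score merges 667 nm emission intensity with spot signal to noise over triplicate slides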
[8] = target: Follistatin-related protein 3 (Homo sapiens) (UniProt O95633); test: FSTL3 binders on small-molecule microarrays, primary screen, biochemical, small-molecule microarray, 635 nm fluorescence (AID 1105); conditions: FSTL3 binding, higher = more signal;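 also: score merges emission near 667 nm and signal to noise per printed spot across three slides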
[9] = target: Dickkopf-related protein 1 (Homo sapiens) (UniProt O94907); test: DKK1 binders on small-molecule microarrays, primary screen, biochemical, small-molecule microarray, 635 nm fluorescence scan (AID 1106); conditions: DKK1 binding, higher = more signal;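 also: score merges emission near 667 nm with signal to noise over three replicate slides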
[10] = test system: Inhibin beta A chain (activin A); test: INHBA (activin A) binders on microarrays, primary screen, biochemical, small-molecule microarray, 635 nm fluorescence scan (AID 1107); conditions: small-molecule microarray binding, higher = more signal;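 also: mouse activin A protein probed at 4.33 µg/mL on printed slides; score merges bound-protein fluorescence near 667 nm with spot signal-to-noise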
[11] = test system: Human papillomavirus type 1a protein E7 (residues 44-93); test: HPV1a E7 fragment binders on microarrays, primary screen, biochemical, small-molecule microarray, residues 44-93, 635 nm fluorescence (AID 1108); conditions: small-molecule microarray binding, fluorescence 635 nm; higher = more signal;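 also: E7 fragment applied at 1 µg/mL in TBST for 1 h at 4 C; score combines spot fluorescence with its signal to noise ratio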
[12] = modulators of HCV replicon luciferase signal, primary screen, HCV replication inhibitor project, Huh7 cells, luciferase reporter (AID 1109); conditions: 48 h, higher = more signal;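 also: huh7 hepatoma cells harbouring a luciferase neomycin HCV replicon reporter; luciferase luminescence as measure of HCV replicon replication; test concentration not given here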
[13] = target: Left-right determination factor 2 (Homo sapiens) (UniProt O00292); test: LEFTY2 binders on small-molecule microarrays, primary screen, biochemical, small-molecule microarray, 635 nm fluorescence scan (AID 1110); conditions: LEFTY2 binding, higher = more signal
[14] = target: Calmodulin-1 (Homo sapiens) (UniProt P0DP23); test: CALM1 binders on microarrays, EGTA buffer, profiling panel, biochemical, small-molecule microarray, Cy5-labelled CALM1 (AID 1111); conditions: Cy5-CALM1 binding fluorescence, higher = more signal;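 also: labelled calmodulin applied in Tris saline Tween buffer holding calcium plus EGTA and DTT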
[15] = target: Calmodulin-1 (Homo sapiens) (UniProt P0DP23); test: calcium-bound CALM1 binders on microarrays, profiling panel, artefact control for SMM control-protein annotation, biochemical, small-molecule microarray, Cy5-labelled CALM1, plus calcium (AID 1112); conditions: Cy5-CALM1 binding fluorescence, higher = more signal;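 also: score merges spot fluorescence with signal to noise from triplicate slides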
[16] = small-molecule microarray binders of probe aWnt5a, primary screen, biochemical, biotinylated probe, 635/667 nm fluorescence (AID 1113); conditions: higher = more signal;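 also: score merges 667 nm fluorescence intensity with signal-to-noise per printed feature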
[17] = small-molecule microarray binders of probe aShh, primary screen, biochemical, biotinylated probe, 635/667 nm fluorescence (AID 1114); conditions: higher = more signal;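 also: probe is biotin-labelled aShh protein from a stem cell growth factor screen; measures binding of labelled protein to compounds printed on the slide; score merges feature fluorescence at 667 nm with signal-to-noise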
[18] = small-molecule microarray binders of probe aNog, primary screen, biochemical, biotinylated probe, 635/667 nm fluorescence (AID 1115); conditions: higher = more signal;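 also: probe is biotinylated aNog protein used at 0.15 µg/mL for 1 h at 4 C; z-score combines 667 nm fluorescence of each spot with its signal to noise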
[19] = target: Torsin-1A-interacting protein 1 (Homo sapiens) (UniProt Q5JTV8); test: LAP1 binders from COS7 cell lysate, primary screen, small-molecule microarray, 635/667 nm fluorescence (AID 1116); conditions: COS7-hLAP1 lysate binding, 635 nm fluorescence, higher = more signal
[20] = target: Alpha-bungarotoxin (Bungarus multicinctus) (UniProt P60615); test: alpha-bungarotoxin binders on microarray, profiling panel, artefact control for SMM control protein annotation, biochemical, small-molecule microarray, Alexa647 label, 635/667 nm fluorescence (AID 1117); conditions: alpha-BTX-A647 binding fluorescence, higher = more signal
Sequence of Alpha-bungarotoxin (Bungarus multicinctus) (P60615 whole entry, looked up): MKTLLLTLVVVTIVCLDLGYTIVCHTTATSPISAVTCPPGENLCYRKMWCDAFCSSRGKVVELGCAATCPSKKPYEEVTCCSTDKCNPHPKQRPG

Sequence of Left-right determination factor 2 (Homo sapiens) (O00292 whole entry, looked up): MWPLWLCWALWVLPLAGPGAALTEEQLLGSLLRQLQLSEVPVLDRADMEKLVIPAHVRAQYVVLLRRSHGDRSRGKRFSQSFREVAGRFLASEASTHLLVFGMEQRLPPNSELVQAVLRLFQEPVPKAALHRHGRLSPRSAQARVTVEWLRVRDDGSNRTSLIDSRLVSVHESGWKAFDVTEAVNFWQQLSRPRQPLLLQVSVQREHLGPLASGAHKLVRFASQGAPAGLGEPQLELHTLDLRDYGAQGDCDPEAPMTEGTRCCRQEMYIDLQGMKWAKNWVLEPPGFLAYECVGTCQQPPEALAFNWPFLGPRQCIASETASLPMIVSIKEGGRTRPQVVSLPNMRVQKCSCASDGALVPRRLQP
Sequence of Epidermal growth factor receptor (Homo sapiens) (P00533 whole entry, looked up): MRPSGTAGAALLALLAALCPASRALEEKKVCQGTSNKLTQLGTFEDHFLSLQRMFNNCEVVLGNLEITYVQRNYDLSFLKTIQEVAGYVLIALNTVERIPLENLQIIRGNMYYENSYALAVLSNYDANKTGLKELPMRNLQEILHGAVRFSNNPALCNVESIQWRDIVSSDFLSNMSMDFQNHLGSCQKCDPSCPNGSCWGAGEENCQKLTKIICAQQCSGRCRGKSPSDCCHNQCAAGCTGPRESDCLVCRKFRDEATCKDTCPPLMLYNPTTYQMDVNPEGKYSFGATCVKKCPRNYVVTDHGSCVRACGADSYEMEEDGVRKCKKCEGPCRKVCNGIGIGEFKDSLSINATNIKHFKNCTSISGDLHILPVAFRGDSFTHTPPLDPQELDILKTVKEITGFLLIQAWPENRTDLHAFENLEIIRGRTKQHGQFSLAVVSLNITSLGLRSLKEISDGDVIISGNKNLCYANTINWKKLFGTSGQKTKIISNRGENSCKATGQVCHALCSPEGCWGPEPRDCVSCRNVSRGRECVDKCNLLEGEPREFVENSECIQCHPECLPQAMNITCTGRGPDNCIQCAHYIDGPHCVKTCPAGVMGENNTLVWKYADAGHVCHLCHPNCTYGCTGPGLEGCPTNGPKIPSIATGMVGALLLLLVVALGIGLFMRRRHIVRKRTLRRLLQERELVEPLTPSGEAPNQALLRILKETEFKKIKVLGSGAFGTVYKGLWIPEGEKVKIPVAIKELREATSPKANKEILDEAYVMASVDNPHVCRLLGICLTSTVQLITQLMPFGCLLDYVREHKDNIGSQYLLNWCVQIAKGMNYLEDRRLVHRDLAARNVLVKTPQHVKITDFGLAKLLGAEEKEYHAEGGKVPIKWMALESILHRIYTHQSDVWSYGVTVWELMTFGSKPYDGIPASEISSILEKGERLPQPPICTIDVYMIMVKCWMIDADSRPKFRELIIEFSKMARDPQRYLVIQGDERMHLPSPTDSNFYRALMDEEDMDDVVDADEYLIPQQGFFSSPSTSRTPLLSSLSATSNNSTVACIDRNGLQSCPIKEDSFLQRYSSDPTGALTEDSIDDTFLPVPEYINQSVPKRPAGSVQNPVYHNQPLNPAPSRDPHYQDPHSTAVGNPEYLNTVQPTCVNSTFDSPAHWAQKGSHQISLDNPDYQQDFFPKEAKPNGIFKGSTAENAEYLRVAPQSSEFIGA
Sequence of Fibroblast growth factor 10 (Homo sapiens) (O15520 whole entry, looked up): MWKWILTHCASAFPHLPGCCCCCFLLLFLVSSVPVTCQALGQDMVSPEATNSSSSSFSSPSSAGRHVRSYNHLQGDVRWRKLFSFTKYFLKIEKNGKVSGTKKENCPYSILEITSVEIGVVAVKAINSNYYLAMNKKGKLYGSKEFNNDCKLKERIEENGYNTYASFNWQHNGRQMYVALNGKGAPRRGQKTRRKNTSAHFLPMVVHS
Sequence of Dickkopf-related protein 1 (Homo sapiens) (O94907 whole entry, looked up): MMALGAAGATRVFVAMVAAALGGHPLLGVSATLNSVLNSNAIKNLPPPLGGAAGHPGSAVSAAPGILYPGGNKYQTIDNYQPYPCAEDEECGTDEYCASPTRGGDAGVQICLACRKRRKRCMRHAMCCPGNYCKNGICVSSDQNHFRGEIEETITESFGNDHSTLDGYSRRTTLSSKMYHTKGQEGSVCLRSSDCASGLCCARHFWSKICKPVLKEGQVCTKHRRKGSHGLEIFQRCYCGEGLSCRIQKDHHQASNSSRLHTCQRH
Sequence of Torsin-1A-interacting protein 1 (Homo sapiens) (Q5JTV8 whole entry, looked up): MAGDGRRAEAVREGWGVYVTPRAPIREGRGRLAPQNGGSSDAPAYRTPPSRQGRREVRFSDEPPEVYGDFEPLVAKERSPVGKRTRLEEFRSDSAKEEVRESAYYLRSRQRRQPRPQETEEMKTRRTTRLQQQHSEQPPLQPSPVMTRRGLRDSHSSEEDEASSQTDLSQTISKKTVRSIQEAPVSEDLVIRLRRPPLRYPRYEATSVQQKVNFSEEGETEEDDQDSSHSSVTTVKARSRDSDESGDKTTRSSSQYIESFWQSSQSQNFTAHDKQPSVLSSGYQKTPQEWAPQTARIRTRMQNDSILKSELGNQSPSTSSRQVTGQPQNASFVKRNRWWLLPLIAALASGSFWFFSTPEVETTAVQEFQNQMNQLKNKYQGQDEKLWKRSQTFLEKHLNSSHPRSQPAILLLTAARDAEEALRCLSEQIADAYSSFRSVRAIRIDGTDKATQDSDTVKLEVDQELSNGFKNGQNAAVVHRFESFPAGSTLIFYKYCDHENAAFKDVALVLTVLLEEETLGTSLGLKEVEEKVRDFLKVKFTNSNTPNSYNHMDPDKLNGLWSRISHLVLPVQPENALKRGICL
Sequence of Follistatin-related protein 3 (Homo sapiens) (O95633 whole entry, looked up): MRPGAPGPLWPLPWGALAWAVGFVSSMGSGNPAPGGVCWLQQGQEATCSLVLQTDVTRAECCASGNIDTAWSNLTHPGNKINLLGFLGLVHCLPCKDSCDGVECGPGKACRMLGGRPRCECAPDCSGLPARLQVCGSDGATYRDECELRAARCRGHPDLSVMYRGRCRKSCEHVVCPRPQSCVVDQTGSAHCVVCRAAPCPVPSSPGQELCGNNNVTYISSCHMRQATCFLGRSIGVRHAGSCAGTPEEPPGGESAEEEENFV

Row | Compound | composite z-score [1] | composite z-score [2] | composite z-score [3] | z-score [4] | composite z-score [5] | composite z-score [6] | composite z-score [7] | composite z-score [8] | composite z-score [9] | composite z-score [10] | composite z-score [11] | z-score [12] | composite z-score [13] | composite z-score [14] | composite z-score [15] | composite z-score [16] | composite z-score [17] | composite z-score [18] | composite z-score [19] | composite z-score [20]
1 | CCCCN1CC=CC23O[C@@H]4/C=C\CCCOC(=O)C4[C@H]2C(=O)N(CCCO)[C@@H]3C1=O (stereo not given in full) | 0.992 | -0.222 | 0.421 | 0.187 (inactive) | -1.11 | -0.224 | -0.992 | -0.946 | -0.984 | -0.27 | 0.498 | -0.381 | -1.08 | -0.692 | -0.298 | -0.124 | -0.0211 | 0.13 | 2.1 | -0.803
2 | COC(=O)[C@@]1(Cc2ccc(OC)cc2)[C@H]2c3cc(C(=O)N(C)C)n(Cc4ccc(C(F)(F)F)nc4)c3C[C@H]2CN1C(=O)c1ccccc1 | 0.707 | 1.15 | 0.784 | -1.59 (inactive) | 0.081 | -0.178 | 0.189 | -0.015 | -0.557 | 0.663 | 0.714 | -0.657 | -0.0595 | 0.705 | 0.199 | 0.17 | 0.413 | 0.18 | 1 | -0.173
3 | Cc1ccc([C@H]2C(C(=O)O)=CCN2S(=O)(=O)c2ccc(C)cc2)cc1 | 0.487 | 0.215 | 0.761 | 0.0638 (inactive) | 0.214 | 0.47 | -0.327 | 0.312 | -0.345 | 1.03 | 0.964 | -1.02 | -0.441 | 0.659 | 0.261 | -0.001 | -0.0709 | -0.333 | 1.54 | 0.705
4 | CCCCCCc1nc(-c2ccc(-c3ccc(Cl)c(Cl)c3)o2)cc2c1[Si](C(C)C)(C(C)C)O[C@H]2c1ccccc1 | 0.0593 | -0.294 | 0.0787 | -0.112 (inactive) | -0.515 | -1.26 | -0.287 | -0.737 | 0.0981 | 0.62 | -0.545 | -0.674 | -0.0324 | -0.365 | 0.077 | -0.264 | 0.0723 | -0.141 | -0.741 | 0.622
5 | COC(=O)c1c2oc(c1C(=O)OC)C(=O)N[C@@H](C(C)C)Cn1cc(nn1)C1(CCCCC1)NC(=O)N[C@H](CO)CC2 | 1.68 | -0.324 | -0.288 | 0.343 (inactive) | 0.408 | 0.0356 | -0.375 | -0.0824 | 0.145 | -0.462 | 0.218 | 1.48 | -0.05 | -0.346 | -0.403 | -0.0269 | -0.0769 | 0.621 | 0.764 | -0.216
